Source: PubChem BioAssay
Several values for one entry are separate records, joined by “and”; a condition that tells them apart may be missing. Identical values can stand only once. Inconclusive results are not listed. Some structures have more than one record in an assay (separate samples or runs), and their calls can disagree. Activity calls are given as the source filed them. Unless noted, the limit is not given here; nearly all actives have AC50 up to about 26 µM.

What was measured:
[1] = growth inhibition of DIPG glioma cells, dose response, cell-based, SU-DIPG-XVII, MIPE5.0, CellTiter-Glo, qHTS (AID 1347060); conditions: SU-DIPG-XVII viability, CellTiter-Glo ATP luminescence;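 as to AC50: cells exposed to compound for 48 hours before viability readout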
[2] = growth inhibition of DIPG glioma cells, dose response, cell-based, SU-DIPG-XIII, MIPE4.0, CellTiter-Glo, qHTS (AID 1347061; cut-off not given, nearly all actives have AC50 up to about 37 µM;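 also: cells exposed to compound for 48 hours before readout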); conditions: SU-DIPG-XIII viability, CellTiter-Glo ATP luminescence
[3] = growth inhibition of DIPG glioma cells, dose response, cell-based, JHH-DIPG-1, MIPE4.0, CellTiter-Glo, qHTS (AID 1347062; cut-off not given, nearly all actives have AC50 up to about 27 µM;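 as to AC50: cells exposed to compound for two days before readout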); conditions: JHH-DIPG-1 viability, CellTiter-Glo ATP luminescence
[4] = growth inhibition of DIPG glioma cells, dose response, cell-based, SU-DIPG-XIII, MIPE5.0, CellTiter-Glo, qHTS (AID 1347064; cut-off not given, nearly all actives have AC50 up to about 23 µM;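 as to AC50: cells exposed to compound for 48 hours before the viability read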); conditions: SU-DIPG-XIII viability, CellTiter-Glo ATP luminescence
[5] = viability loss in pontine glioma line – cell-based, SU-DIPG-XXV, MIPE5.0, CellTiter-Glo, qHTS, dose response (AID 1347065); conditions: CellTiter-Glo ATP luminescence;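 also: cells exposed to compound for 48 hours before ATP readout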
[6] = SU-DIPG-VI glioma cell viability, MIPE4.0 library, CellTiter-Glo luminescence, qHTS (AID 1347066; cut-off not given, nearly all actives have AC50 up to about 30 µM;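 also: cells exposed to compound for 48 hours before readout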); conditions: CellTiter-Glo ATP luminescence
[7] = JHH-DIPG-1 glioma cell viability, MIPE5.0 library, CellTiter-Glo luminescence, qHTS (AID 1347067); conditions: JHH-DIPG-1 glioma viability, CellTiter-Glo ATP luminescence;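 also: cells exposed to compound for 48 hours before readout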
[8] = modifiers of HSF1 nuclear foci, imaging, Selleck Cancer Library (AID 1347162; in the data active = plate-normalised HSF1 focus index below about 0.46); conditions: human cells, at 10 µM; SSMD: measured here: HSF1 foci SSMD mean; cell count: measured here: cell number; plate-normalised HSF1 focus index: stronger effect = lower value
[9] = growth inhibition of DIPG glioma cells, dose response, cell-based, SU-DIPG-IV, MIPE4.0, CellTiter-Glo, qHTS (AID 1347063; cut-off not given, nearly all actives have AC50 up to about 30 µM;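 also: compound exposure lasted 48 hours before the viability readout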); conditions: SU-DIPG-IV viability, CellTiter-Glo ATP luminescence
[10] = sensitizers of A549 cells to miR-34 induction, primary screen, imaging, A549 dox-inducible miR-34, nuclei and caspase counts (AID 1347080;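 active = compounds whose cell count with miR-34 switched on is under 0.7 times the count with it off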); conditions: A549 miR-34 inducible, Hoechst nuclei count, 48 h
[11] = SU-DIPG-XXV glioma cell viability, MIPE5.0 library, qHTS (AID 1347068; cut-off not given, nearly all actives have IC50 up to about 30 µM;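 as to IC50: cells exposed to compound for 48 hours before viability readout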)
[12] = survival rescue of mitochondrial mutant cells in low glucose, primary screen, MELAS cybrids, Rieske KO mouse fibroblasts, CellTiter-Glo (AID 1508586;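 active = mean z-score across replicates of 1.96 or higher in either the MELAS or the Rieske mutant cell line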;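 also: z relative to plate mean and SD of compound and empty wells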)
[13] = LFS_MB_P medulloblastoma growth inhibition, cell-based, chromothripsis tumors, cisplatin or BGB combos (AID 1671449; in the data active = inhibition above about 80%;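 also: cells exposed for 96 hours; 0% = vehicle DMSO and 100% = killing by high DMSO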); conditions: LFS_MB_P medulloblastoma cells
[14] = HDN33 neuroblastoma growth inhibition, cell-based, chromothripsis tumors, cisplatin or BGB combos (AID 1671450; in the data active = inhibition above about 80%;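 also: cells exposed to compound for four days; 0% = vehicle DMSO and 100% = cell killing by high DMSO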); conditions: HDN33 neuroblastoma cells, stronger effect = higher value
[15] = ICB984 medulloblastoma cell growth inhibition, synergistic combos for chromothripsis tumors, cisplatin or BGB combos (AID 1671451; call rule not given here;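 also: cells exposed for 96 hours before readout; 0% = vehicle DMSO and 100% = killing by high DMSO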); conditions: ICB984 medulloblastoma cells, drug combinations, stronger effect = higher value
[16] = stronger effect = lower value, cell number ratio, induced over uninduced
[17] = measured here: relative caspase fold change +Dox/-Dox
[18] = measured here: total cells with miR-34 induction, stronger effect = lower value
[19] = measured here: total cells without miR-34 induction

With C[C@]12CC[C@H](O)CC1=CC[C@@H]1[C@@H]2CC[C@]2(C)C(c3cccnc3)=CC[C@@H]12 the outcome [1] was “inactive”, the outcome [2] was “inactive” and the outcome [3] was “inactive”. For the same molecule, the outcome [4] was “inactive”, the outcome [5] was “inactive” and the outcome [6] was “inactive”. The outcome [7] was “inactive”, the SSMD [8] was 1.68 and the cell count [8] was 7310. For the same molecule, the plate-normalised HSF1 focus index [8] was 1.06 (inactive).
In the case of CC[C@H](CO)Nc1nc(NCc2ccccc2)c2ncn(C(C)C)c2n1, the AC50 [1] is reported as 20.9 µM (active), the AC50 [2] is reported as 16.6 µM (active) and the AC50 [3] is reported as 26.4 µM (active). The AC50 [9] was 20.9 µM (active), the fold change [10, 16] was 0.923 (inactive) and the fold change [10, 17] was 1.07. The cell count [10, 18] was 983, the cell count [10, 19] was 1060 and the SSMD [8] was 1.82. The cell count [8] was 7490 and the plate-normalised HSF1 focus index [8] was 1.11 (inactive).
With CC(C)(O)CCc1ccc(OCc2cc(-c3cccc(OC(F)F)c3)c3ncccc3c2)cc1 the AC50 [1] was 23.5 µM (active), the outcome [2] was “inactive” and the outcome [3] was “inactive”. The outcome [9] was “inactive”, the outcome [6] was “inactive” and the AC50 [7] was 23.5 µM (active).
For CN(CC(=O)N(Cc1ccc(C2CCCCC2)cc1)c1ccc(C(=O)O)c(O)c1)S(=O)(=O)c1c(F)c(F)c(F)c(F)c1F, the AC50 [1] was 8.33 µM (active), the AC50 [2] was 11.8 µM (active) and the AC50 [3] was 16.6 µM (active). For the same molecule, the AC50 [4] was 6.61 µM (active), the AC50 [5] was 9.34 µM (active) and the AC50 [6] was 3.32 µM (active). For the same molecule, the AC50 [7] was 3.72 µM (active) and the IC50 [11] was 8.33 µM (active).
For C[C@@H]1C(=O)OC2[C@H](O)[C@]34[C@H]5C[C@@H](C(C)(C)C)[C@]36[C@@H](OC(=O)[C@@H]6O)O[C@@]4(C(=O)O5)[C@]21O (stereo partly specified), the outcome [1] was “inactive”, the outcome [2] was “inactive” and the outcome [3] was “inactive”. For the same molecule, the outcome [4] was “inactive”, the outcome [5] was “inactive” and the outcome [6] was “inactive”. For the same molecule, the outcome [7] was “inactive” and the outcome [11] was “inactive”.
With COc1ccccc1-c1cccc(-c2c(O)c3cc(C#N)c(Cl)cc3[nH]c2=O)c1 the outcome [1] was “inactive”, the outcome [2] was “inactive” and the outcome [3] was “inactive”. The outcome [4] was “inactive”, the outcome [5] was “inactive” and the outcome [6] was “inactive”. For the same molecule, the outcome [7] was “inactive” and the outcome [11] was “inactive”.
In the case of COc1ccc(-c2nc(N3CCOCC3)c3sc(CN(C)c4ncc(C(=O)NO)cn4)cc3n2)cn1, the AC50 [1] is reported as 0.0235 µM (active), the AC50 [2] is reported as 0.0372 µM (active) and the AC50 [3] is reported as 0.0132 µM (active). For the same molecule, the AC50 [4] was 0.0263 µM (active), the AC50 [5] was 0.0148 µM (active) and the AC50 [6] was 0.00263 µM (active). For the same molecule, the AC50 [7] was 0.00662 µM (active), the IC50 [11] was 0.295 µM (active) and the fold change [10, 16] was 1.02 (inactive). It also gave a fold change [10, 17] of 0.447, a cell count [10, 18] of 1250 and a cell count [10, 19] of 1230. For the same molecule, the z-score ([12]; MELAS cybrid survival, CellTiter-Glo 48 h, stronger effect = higher value) was -0.053 (inactive), the z-score ([12]; Rieske KO mouse fibroblast survival, CellTiter-Glo 72 h) was -3.69 and the inhibition ([13]; at 0.5 µM, stronger effect = higher value) was -17.1% (inactive) and 84.7% (active). The inhibition ([13]; measured here: combination with BGB IC20, at 0.005 µM) was -19% and -26.8%, the inhibition ([13]; measured here: combination with BGB IC40, at 0.005 µM) was -13.4% and -10.7% and the inhibition ([13]; measured here: combination with BGB IC40, at 0.05 µM) was -8.69% and -6.92%. The inhibition ([13]; measured here: combination with cisplatin, at 0.5 µM, stronger effect = higher value) was -32.9% and 119%, the inhibition ([13]; measured here: combination with cisplatin, at 5 µM, stronger effect = higher value) was 120% and 126% and the inhibition ([14]; BGB combo, at 5 µM) was 99.9% and 99.7%. For the same molecule, the inhibition ([14]; at 0.5 µM) was 98.9% (active) and 93.4% (active), the inhibition ([14]; cisplatin combo, at 5 µM) was 99.9% and the inhibition ([14]; measured here: with BGB IC20 combination, at 0.5 µM) was 97.8% and 90.5%. For the same molecule, the inhibition ([14]; measured here: with cisplatin IC20 combination, at 0.5 µM) was 99.5% and 96.1%, the inhibition ([14]; single agent, at 5 µM) was 99.9% and the inhibition ([15]; BGB IC20 combo, at 0.005 µM) was 85.9% and 87.2%. For the same molecule, the inhibition ([15]; BGB IC40 combo, at 0.005 µM) was 93.2% and 94%, the inhibition ([15]; BGB IC40 combo, at 0.05 µM) was 101% and the inhibition ([15]; at 0.5 µM) was -8.74% (inactive) and -32% (inactive).
